A selection: hits, their analogues and other compounds. The true share with any hit is near 17%.
TDP1 cell noCPT: qHTS for Inhibitors of human tyrosyl-DNA phosphodiesterase 1 (TDP1): qHTS in cells in absence of CPT | DT40 Tdp1-/- hTDP1 cells, no CPT, ATP luminescence, 48 h | Potency, µM (titrated, usually from 46.2 µM), inactives show at the top dose activity change, negative = growth inhibition, most hits filed as inhibitors | hit rate 15% among 420,000 | AID 686978, 2013; note: % is set by controls: 0 for no effect and ±100 for the full control effect; nearly all actives have a fitted effect of over 55% in size
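Cells were dispensed at 400 per well, compounds added by pin tool, plates incubated ≥48 hr at 37 °C, then CellTiter-Glo added for 30 min at room temperature before luminescence reading. Line: DT40 Tdp1-/- complemented with hTDP1; camptothecin omitted.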
ClpP mod: qHTS Assay for Activators of ClpP; Potency, µM (doses to about 57.5 µM), for inactives: at the highest dose activity change, negative = active; ATP-dependent Clp protease proteolytic subunit (Bacillus subtilis (strain 168)), P80244; hit rate 1.9% among 340,000; purified B. subtilis ClpP, FRET peptide cleavage, 20 min; AID 651965, 2013; active = well fitted falling curve with a large enough effect; inconclusive = small, poorly fitted or top-dose-only effect; inactive = no such curve, though single readings can be large or run the other way; note: the source files actives as falling curves though it sought activators and does not explain the sign; nearly all actives have a fitted effect of over 65% in size
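ClpP 10 microg/mL final, pH 8 Tris/KCl buffer with BSA, glycerol, Tween-20; compound pinned in; FRET-FV substrate; RT 20 min; Ex320/Em430; ΔFRET vs ADEP 5.8 microM, DMSO, no enzyme.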
TDP1 inh: blocks human tyrosyl-DNA phosphodiesterase 1; Q9NUW8; AID 485290; hit rate 0.28% among 350,000; Potency, µM (titrated, usually from 130 µM), inactives show at the highest dose activity change, negative = inhibition, hits mostly inhibitors; recombinant TDP1, AlphaScreen DNA substrate cleavage; note: % is set by controls: 0 for no effect and ±100 for the full control effect; nearly all actives have a fitted effect of over 40% in size
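E. coli-derived human Tdp1, 1 nM final. Cpd preinc 15 min RT; substrate 15 nM final, 5 min RT; AS bead mix 10 ug/ml final, 10 min RT. Signal loss = tyrosine-FITC cleavage. No-enzyme wells = max signal.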
TDP1 cell CPT: DT40-hTDP1 cell growth loss with CPT; chicken DT40 Tdp1-/-;hTDP1 cells + 20 nM CPT, ATP luminescence, 48 h; AID 686979; hit rate 12% among 420,000; Potency, µM (series often up to 46.2 µM), for inactives: at the top dose activity change, negative = growth inhibition, most hits filed as inhibitors; note: % is set by controls: 0 for no effect and ±100 for the full control effect; nearly all actives have a fitted effect of over 55% in size
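Chicken DT40 Tdp1-/- cells complemented with human TDP1, 400 cells/well, exposed to compounds plus 20 nM camptothecin for at least 48 h at 37 C; viability read as ATP content by CellTiter-Glo luminescence.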
* hit, by the source's call; ? = inconclusive; · = no result shown; [ ] = dose if it differs, or a comment. Unless noted, calls come from the whole dose curve; as a rule, active = well fitted curve in the direction sought with a large enough effect; inconclusive = small, poorly fitted or top-dose-only effect, or another doubt; inactive = no such curve, though single readings can be large; an effect the other way counts as inactive or inconclusive. Potency is the fitted concentration of half-maximal effect.

SMILES	TDP1 cell noCPT	ClpP mod	TDP1 inh	TDP1 cell CPT
CC12CCC(O)CC1CCC1C2CCC2(C)C(C3=CC(=O)OC3)CCC12O (configuration not stated)	?	1%	·	?
O=C(Oc1ccc(Cl)c2ccccc12)N1CCCCC1	?	28µM*	·	?
CN1C(=O)C(=Cc2ccc(Sc3ccccc3)o2)C(=O)N(C)C1=O	?	·	-4%	?
COC(=O)/C=C/C(=O)N[C@@H]1CC[C@@]2(O)[C@H]3Cc4ccc(O)c5c4[C@@]2(CCN3CC2CC2)[C@H]1O5	·	·	9%	·
COC(=O)[C@@H]1[C@H]2CC[C@@H](C[C@H]1OC(=O)c1ccccc1)N2C	-4%	·	·	12%
CC(C)CCOP(=O)(c1ccc(N(C)C)cc1)C(O)c1ccc(C(C)C)cc1 (configuration not stated)	21µM*	-3%	·	?
O=C(/C=C/c1ccc2c(c1)OCO2)c1c(O)n(CCC2=CCCCC2)c(=O)[nH]c1=O	5.8µM*	0%	-6%	?
CCCCNC(=O)c1c(N)n(CCCOC)c2nc3ccccc3nc12	?	25µM*	·	?
CN1CC2CN(Cc3ccccc3)S(=O)(=O)C2C1 (configuration not stated)	3%	3%	·	-9%
O=c1c2ccccc2nc(-c2ccccc2F)n1-c1ccccc1	7.3µM*	·	2%	?
COC(=O)C1=C(c2ccc(F)cc2OCc2ccccc2)C[C@@H]2CC[C@H]1N2C(=O)NCCCc1ccccc1	?	0%	0%	26µM*
O=NN(CCCl)C(=O)NCCCl	?	0%	11%[56.1 µM]	?
CCCCC/C=C\C/C=C\C/C=C\C/C=C\CCCC(=O)Nc1ccc(O)cc1	21µM*	·	0%	27µM*
CN1CCN(c2oc(-c3ccc(COc4ccccc4)o3)nc2C#N)CC1	?	4%	5%	?
O=C(O)CC1OCC=C2CN3CCC45C6=CC(=O)C(=O)C([N+](=O)[O-])=C6NC4C1C2CC35 (configuration not stated)	11µM*	0%	-1%	14µM*
COC(=O)C1=C(C)n2nnnc2NC1c1ccc(Cl)cc1 (configuration not stated)	-27%	-3%	5%	?
NC1=N[C@H](O)[C@H]2C3O[C@]4(O)O[C@H](C(O)[C@@]2(N1)[C@@H]4O)C3(O)CO (some centres not stated)	·	·	17%	·
Oc1c(Br)cc(-c2ccccc2)cc1Br	-23%	·	·	-10%
c1ccc(-c2ccccc2)cc1	·	·	14%	·
O=C(Nc1ccon1)c1cccn(Cc2cccc([N+](=O)[O-])c2)c1=O	?	1%	3%	?
CN1CCN(CCOC2c3ccccc3CSc3ccc(Cl)cc32)CC1 (configuration not stated)	16µM*	0%	8%	?
CCCCCn1c(=O)c(C(=O)Nc2cnccn2)c(O)c2ccccc21	2.9µM*	·	-3%	4.1µM*
COc1ccc(CC2C(=O)NC(C)C(=O)N(C)C3C(=O)N(C)C(Cc4ccc(O)c(c4)Oc4ccc(cc4)C3O)C(=O)NC(C)C(=O)NC(C)C(=O)N2C)cc1 (configuration not stated)	0.021µM*	-3%	·	0.016µM*
O=C(NCC1=C(c2cccc3ccccc23)C[C@@H]2CC[C@H]1N2Cc1ccco1)c1ccc([N+](=O)[O-])cc1	18µM*	-1%	·	21µM*
COc1cc(N)c(Cl)cc1C(=O)N[C@@H]1CN2CCC1CC2	·	·	11%[56.1 µM]	·
SMILES	TDP1 cell noCPT	ClpP mod	TDP1 inh	TDP1 cell CPT
Cc1ccccc1NC(=O)CSc1nc2ccccc2c2nc(CCn3c(C)nc4ccccc43)nn12	18µM*	-1%	3%	15µM*
CC(C)CN1CCC2(CC1)CCN(S(C)(=O)=O)CC2	9%	·	·	?
COC(=O)[C@H]1C(=O)c2ccccc2O[C@@](C(=O)OC)(c2ccccc2)[C@@H]1c1ccccc1	·	·	3%[21 µM]	·
CC1CCC2[C@@H](C)C(=O)OC3O[C@]4(C)CCC1C32OO4 (some centres not stated)	7.3µM*	2%	·	?
C=C1CCC(O)C/C1=C\C=C1/CCCC2(C)C1CCC2C(C)CCCC(C)C (configuration not stated)	27µM*	·	-2%	24µM*
Cc1c(CCC(=O)N2CCCCC2)c(=O)oc2cc3occ(C(C)(C)C)c3cc12	12µM*	-9%	5%	12µM*
C=CCN1C(=O)NC(=O)/C(=C/c2ccc(OC)c(CSc3ccccn3)c2)C1=O	?	2%	3%	?
